{"source": "PubChem BioAssay (EPA / NIEHS)", "note": "Calls of active or inactive are those of the source. How the source made its calls: active means hit-call score of the fitted dose curve at least 0.9, where 1 is the maximum; inactive means score below 0.9.", "data": [{"assay": "ATG_PPRE_CIS: Attagene CIS-FACTORIAL HepG2 Assay for human Peroxisome Proliferator-activated Response Element (PPRE) (AID 2282958)", "details": "HepG2 PPRE cis-element reporter, Attagene transcription factor profiling; actives raise or lower the signal", "description": "ATG_CIS is a cell-based, multiplexed-readout assay that uses HepG2, a human liver cell line, with measurements taken at 24 hours after chemical dosing in a 24-well plate.ATG_PPRE_CIS is one of 52 assay component(s) measured or calculated from the ATG_CIS assay. It is designed to make measurements of mRNA induction, a form of inducible reporter, as detected with fluorescence intensity signals by Reverse transcription polymerase chain reaction (RT-PCR) and Capillary electrophoresis technology.Data from the assay component ATG_PPRE_CIS was analyzed into 1 assay endpoint. This assay endpoint, ATG_PPRE_CIS, was analyzed with bidirectional fitting relative to DMSO as the negative control and baseline of activity. Using a type of inducible reporter, measures of mRNA for gain or loss-of-signal activity can be used to understand the reporter gene at the transcription factor-level as they relate to the gene PPARA and PPARD and PPARG. Furthermore, this assay endpoint can be referred to as a primary readout, because this assay has produced multiple assay endpoints where this one serves a reporter gene function. To generalize the intended target to other relatable targets, this assay endpoint is annotated to the nuclear receptor intended target family, where the subfamily is non-steroidal.\nHuman liver HepG2 cells are transiently transfected with multiple reporter transcription units (MRTUs) in 6-well plates using FuGene 6 reagent (Roche; 3 ml FuGene/1 mg DNA). The MRTU constructs are regulated by a cis-regulating element (promoter). […] A major difference between the CIS and TRANS system is that in CIS activities of endogenous TFs are measured, whereas the TRANS assay evaluates changes in activities of exogenous, chimeric NR-Gal4 proteins. […] At the end of 24 hour incubation, total RNA was isolated using TriZol reagent (Invitrogen). The isolated RNA is then reverse-transcribed using oligo(dT) primer and Mo-MLV reverse transcriptase (Invitrogen) with DNAse I (Ambion) treatment for 30 min. The one-tenth of the produced cDNA was amplified by PCR using Taq DNA polymerase (Invitrogen) and two reporter sequence-specific primers. The PCR products were fluorescently labeled by primer extension with 6-arboxyfluorescein (6-FAM) 5'-labeled reporter sequence-specific primer (2 min at 95 C, 20 s at 68 C and 10 min at 72 C) and these products were digested with 5U of HpaI (New England Biolabs) for 2h at 37 C. The fragments were purified using Qiaquick PCR columns (Qiagen), analyzed on an ABI 3130xL genetic analyzer (Applied Biosystems) with peak positions identified by using a set of X-rhodamine (ROX)-labeled MapMarker1000 molecular weight standards (BioVentures). The raw capillary electrophoresis data was processed using Attagraph software (Attagene).", "values": [{"smiles": "CC(F)(F)CC(F)(F)F", "outcome": "inactive"}, {"smiles": "C=CC(=O)[O][Sn]([CH2]CCC)([CH2]CCC)[CH2]CCC", "AC50": "0.00687 µM (active)"}, {"smiles": "O=[N+]([O-])c1ccc(Cl)c([N+](=O)[O-])c1", "outcome": "inactive"}, {"smiles": "O=C1c2ccccc2C(=O)C1C(=O)C(c1ccccc1)c1ccc(Cl)cc1", "note": "(stereo not given)", "AC50": "3.53 µM (active)"}, {"smiles": "OC[C@@H](O)[C@H]1O[C@@H]2O[C@H](C(Cl)(Cl)Cl)O[C@@H]2[C@H]1O", "outcome": "inactive"}, {"smiles": "CCOC(=O)OC1=C(c2cc(C)ccc2C)C(=O)NC12CCC(OC)CC2", "note": "(stereo not given)", "outcome": "inactive"}, {"smiles": "CC(C)(C)c1cc([N+](=O)[O-])cc(C(C)(C)C)c1O", "AC50": "12.8 µM (active)"}, {"smiles": "OC(Cc1ccccc1Cl)(Cn1[nH]cnc1=S)C1(Cl)CC1", "note": "(stereo not given)", "outcome": "inactive"}, {"smiles": "CC(=Cc1ccccc1)[N+](=O)[O-]", "outcome": "inactive"}, {"smiles": "CCCCCCCCCCBr", "outcome": "inactive"}, {"smiles": "CCN(N=O)C(N)=O", "outcome": "inactive"}, {"smiles": "Clc1cc(C(Cl)(Cl)Cl)cnc1Cl", "outcome": "inactive"}, {"smiles": "CCC[CH2][Sn]([CH2]CCC)([CH2]CCC)[CH2]CCC", "AC50": "2.2 µM (active)"}, {"smiles": "Cc1cccc(OP(=O)(Oc2cccc(C)c2)Oc2cccc(C)c2)c1", "outcome": "inactive"}, {"smiles": "N#CS", "outcome": "inactive"}, {"smiles": "O=C=Nc1ccc(Cl)cc1", "outcome": "inactive"}, {"smiles": "Nc1ncn[nH]1", "outcome": "inactive"}, {"smiles": "C=CC(F)(C(F)(F)F)C(F)(F)C(F)(F)F", "note": "(stereo not given)", "outcome": "inactive"}, {"smiles": "Brc1ccc(Br)cc1", "outcome": "inactive"}, {"smiles": "O=C(O)COc1cc(Cl)c(Cl)cc1Cl", "AC50": "33.5 µM (active)"}, {"smiles": "Brc1ccc(Oc2c(Br)cc(Br)cc2Br)c(Br)c1", "outcome": "inactive"}, {"smiles": "Oc1cccc(-c2ccccc2)c1", "outcome": "inactive"}, {"smiles": "FC(F)OCC(F)(F)C(F)(F)F", "outcome": "inactive"}, {"smiles": "N#Cc1ccc(Cl)cc1", "outcome": "inactive"}, {"smiles": "CC(C)[C@H](C(=O)OC(C#N)c1cccc(Oc2ccccc2)c1)c1ccc(OC(F)F)cc1", "note": "(stereo not given in full)", "outcome": "inactive"}, {"smiles": "C=CCN=C=S", "outcome": "inactive"}, {"smiles": "CC(=O)CN(CC(C)=O)N=O", "outcome": "inactive"}, {"smiles": "NC(=O)c1ccc(N)nc1", "outcome": "inactive"}, {"smiles": "CC1CC(=O)O1", "note": "(stereo not given)", "outcome": "inactive"}, {"smiles": "C#CCOC(=O)/C=C(C)/C=C/CC(C)CCCC(C)C", "note": "(stereo not given)", "outcome": "inactive"}, {"smiles": "CCCCS(=O)(=O)Cl", "outcome": "inactive"}, {"smiles": "C=CCOC(F)(C(F)(F)F)C(F)(F)F", "outcome": "inactive"}, {"smiles": "N#Cc1ccncc1", "outcome": "inactive"}, {"smiles": "N#CCCC(Br)(C#N)CBr", "note": "(stereo not given)", "outcome": "inactive"}, {"smiles": "Cc1cc(C(C)(C)c2ccc(O)c(C)c2)ccc1O", "outcome": "inactive"}, {"smiles": "Nc1ccc(Br)cc1", "outcome": "inactive"}, {"smiles": "ClCCN1CCOCC1", "outcome": "inactive"}, {"smiles": "CCCCC(CC)C(=O)Cl", "note": "(stereo not given)", "outcome": "inactive"}, {"smiles": "Cc1c([N+](=O)[O-])c(C)c([N+](=O)[O-])c(C(C)(C)C)c1[N+](=O)[O-]", "outcome": "inactive"}, {"smiles": "CN(N=O)c1ccc([N+](=O)[O-])cc1", "outcome": "inactive"}]}]}
